Holding throughout (assay): DAPPL (digital affinity profiling via proximity ligation, sequencing); 10 mM Tris-HCl pH 7.5, 50 mM NaCl, 1 mM DTT, 4% glycerol, room temperature, 30 min; GST-TFs on glutathione beads, 16-mer random dsDNA library, 0.1% formaldehyde crosslink after washing; high values mean tight binding
In one test the target is T1, FLI1 (Homo sapiens, UniProt Q01543 1-452).
T1 sequence: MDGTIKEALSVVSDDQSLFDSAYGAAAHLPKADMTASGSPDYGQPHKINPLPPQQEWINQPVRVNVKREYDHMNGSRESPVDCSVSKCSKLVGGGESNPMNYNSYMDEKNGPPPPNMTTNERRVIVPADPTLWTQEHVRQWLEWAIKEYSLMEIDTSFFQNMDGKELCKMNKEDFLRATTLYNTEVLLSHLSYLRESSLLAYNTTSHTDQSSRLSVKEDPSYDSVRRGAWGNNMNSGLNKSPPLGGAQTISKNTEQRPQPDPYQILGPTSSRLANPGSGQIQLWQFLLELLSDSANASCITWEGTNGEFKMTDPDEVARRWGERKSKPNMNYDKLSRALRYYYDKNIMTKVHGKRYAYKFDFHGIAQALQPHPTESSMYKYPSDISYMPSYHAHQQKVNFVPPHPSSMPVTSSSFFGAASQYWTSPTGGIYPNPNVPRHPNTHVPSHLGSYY
The following applies: protein: recombinant; tags: N-terminal GST; dsDNA, one strand shown. The procedure, abridged: (§1)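 After expression in yeast as GST fusions, human transcription factors were bound to glutathione beads, DNA-barcoded and mixed with a tag-only sample. The pools were incubated with 200 nmole of a 16-mer random double-stranded DNA library in Tris/NaCl/DTT/glycerol buffer (30 min, room temperature), washed and crosslinked with 0.1% formaldehyde. Proximity ligation with BsaI/T4 ligase ran for 1 h at 37 °C, before PCR amplification and sequencing on an Illumina NextSeq500. Binding signal is a hexamer's read frequency for a factor divided by its frequency for the tag-only sample.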

The target in another test is T2, ELK1 (Homo sapiens, UniProt P19419 1-428).
T2 sequence: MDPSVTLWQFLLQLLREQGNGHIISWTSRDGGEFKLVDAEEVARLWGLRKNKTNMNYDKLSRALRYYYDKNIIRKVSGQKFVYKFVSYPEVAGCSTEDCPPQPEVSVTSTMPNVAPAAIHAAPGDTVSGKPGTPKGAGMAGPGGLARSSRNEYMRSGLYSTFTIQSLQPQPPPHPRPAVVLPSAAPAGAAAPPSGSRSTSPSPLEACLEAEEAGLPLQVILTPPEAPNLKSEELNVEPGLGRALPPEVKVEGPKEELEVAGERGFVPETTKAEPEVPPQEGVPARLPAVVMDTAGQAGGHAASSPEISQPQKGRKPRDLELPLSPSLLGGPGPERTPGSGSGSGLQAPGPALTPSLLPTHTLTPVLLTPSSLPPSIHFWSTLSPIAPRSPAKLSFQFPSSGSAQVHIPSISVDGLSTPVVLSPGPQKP
The following applies: protein: recombinant; tags: N-terminal GST; dsDNA, one strand shown. The procedure, abridged:
as §1

A further test addresses T3, GABPA (Homo sapiens, UniProt Q06546 1-454).
T3 sequence: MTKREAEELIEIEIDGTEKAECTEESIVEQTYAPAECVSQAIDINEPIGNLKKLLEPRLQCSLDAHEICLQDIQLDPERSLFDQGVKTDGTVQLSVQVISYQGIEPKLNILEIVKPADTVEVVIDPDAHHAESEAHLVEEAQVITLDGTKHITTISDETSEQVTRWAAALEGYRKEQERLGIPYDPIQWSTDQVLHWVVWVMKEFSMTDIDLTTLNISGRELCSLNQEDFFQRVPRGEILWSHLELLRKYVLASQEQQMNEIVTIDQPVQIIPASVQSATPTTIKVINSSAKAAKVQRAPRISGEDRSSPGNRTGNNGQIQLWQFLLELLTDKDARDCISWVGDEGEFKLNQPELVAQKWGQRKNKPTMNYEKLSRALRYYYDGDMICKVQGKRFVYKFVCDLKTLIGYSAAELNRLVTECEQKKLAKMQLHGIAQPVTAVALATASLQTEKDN
As to conditions: protein: recombinant; tags: N-terminal GST; dsDNA, one strand shown. The procedure, abridged: as §1

For a further test, the target named is T4, ERG (Homo sapiens, UniProt P11308 1-479).
T4 sequence: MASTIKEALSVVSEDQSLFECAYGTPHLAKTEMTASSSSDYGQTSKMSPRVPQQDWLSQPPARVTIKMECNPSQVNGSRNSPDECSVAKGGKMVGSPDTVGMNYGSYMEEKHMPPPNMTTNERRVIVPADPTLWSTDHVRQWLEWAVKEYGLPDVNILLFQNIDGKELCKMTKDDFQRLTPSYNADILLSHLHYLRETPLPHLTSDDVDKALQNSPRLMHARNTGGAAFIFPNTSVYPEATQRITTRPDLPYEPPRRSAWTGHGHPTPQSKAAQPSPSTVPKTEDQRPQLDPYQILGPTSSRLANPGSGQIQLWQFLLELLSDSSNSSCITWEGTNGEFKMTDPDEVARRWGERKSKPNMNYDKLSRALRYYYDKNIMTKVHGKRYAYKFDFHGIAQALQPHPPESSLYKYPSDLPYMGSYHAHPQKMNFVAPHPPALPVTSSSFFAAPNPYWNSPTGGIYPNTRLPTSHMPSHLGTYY
As to conditions: protein: recombinant; tags: N-terminal GST; dsDNA, one strand shown. The procedure, abridged:
as §1

For the next test, the target named is ELF1 (Homo sapiens, UniProt P32519 1-619). As to conditions: protein: recombinant; tags: N-terminal GST; dsDNA, one strand shown. The procedure, abridged:
as §1

For a further test, the target named is T5, EHF (Homo sapiens, UniProt Q9NZC4 1-300).
T5 sequence: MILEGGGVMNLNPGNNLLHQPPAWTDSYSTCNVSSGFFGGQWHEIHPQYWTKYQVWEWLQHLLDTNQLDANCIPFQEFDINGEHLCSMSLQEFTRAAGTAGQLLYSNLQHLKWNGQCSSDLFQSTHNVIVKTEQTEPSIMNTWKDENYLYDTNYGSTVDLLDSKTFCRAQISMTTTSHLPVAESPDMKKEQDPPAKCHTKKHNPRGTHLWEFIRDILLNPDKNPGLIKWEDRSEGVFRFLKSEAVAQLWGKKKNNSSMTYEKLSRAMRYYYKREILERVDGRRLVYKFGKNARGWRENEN
The following applies: protein: recombinant; tags: N-terminal GST; dsDNA, one strand shown. The procedure, abridged: as §1

In another test the target is SPI1 (Homo sapiens, UniProt P17947 1-270). The following applies: protein: recombinant; tags: N-terminal GST; dsDNA, one strand shown. The procedure, abridged:
as §1

Another test concerns the target SPIB (Homo sapiens, UniProt Q01892 1-262). The following applies: protein: recombinant; tags: N-terminal GST; dsDNA, one strand shown. The procedure, abridged:
as §1

In a further test the target is T6, ELK3 (Homo sapiens, UniProt P41970 1-407).
T6 sequence: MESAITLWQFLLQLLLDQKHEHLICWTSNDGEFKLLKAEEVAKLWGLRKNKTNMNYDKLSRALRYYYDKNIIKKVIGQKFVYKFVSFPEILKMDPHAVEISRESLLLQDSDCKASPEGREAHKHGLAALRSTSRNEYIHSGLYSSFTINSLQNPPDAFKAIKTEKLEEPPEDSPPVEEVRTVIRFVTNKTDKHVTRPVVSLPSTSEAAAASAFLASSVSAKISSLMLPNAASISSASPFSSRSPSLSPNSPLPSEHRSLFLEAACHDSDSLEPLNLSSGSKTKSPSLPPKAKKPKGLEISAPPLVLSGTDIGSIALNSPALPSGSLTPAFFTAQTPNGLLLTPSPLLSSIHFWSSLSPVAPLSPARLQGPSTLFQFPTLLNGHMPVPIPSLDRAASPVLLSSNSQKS
As to conditions: protein: recombinant; tags: N-terminal GST; dsDNA, one strand shown. The procedure, abridged:
as §1

The next test concerns the target T7, FEV (Homo sapiens, UniProt Q99581 1-238).
T7 sequence: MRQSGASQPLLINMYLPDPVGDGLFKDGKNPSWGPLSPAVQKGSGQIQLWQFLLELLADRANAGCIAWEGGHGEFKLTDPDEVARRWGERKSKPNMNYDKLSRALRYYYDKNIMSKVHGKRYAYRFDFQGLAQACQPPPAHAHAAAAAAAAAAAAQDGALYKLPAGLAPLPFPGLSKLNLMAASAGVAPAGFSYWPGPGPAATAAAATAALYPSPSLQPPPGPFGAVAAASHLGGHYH
The following applies: protein: recombinant; tags: N-terminal GST; dsDNA, one strand shown. The procedure, abridged: as §1

For a further test, the target named is ETV5 (Homo sapiens, UniProt P41161 1-510). The following applies: protein: recombinant; tags: N-terminal GST; dsDNA, one strand shown. The procedure, abridged:
as §1

The target of another test is HSF1 (Homo sapiens, UniProt Q00613 1-529). As to conditions: protein: recombinant; tags: N-terminal GST; chain copies: 3; dsDNA, one strand shown. The procedure, abridged:
as §1

In another test the target is T8, SPIC (Homo sapiens, UniProt Q8N5J4 1-248).
T8 sequence: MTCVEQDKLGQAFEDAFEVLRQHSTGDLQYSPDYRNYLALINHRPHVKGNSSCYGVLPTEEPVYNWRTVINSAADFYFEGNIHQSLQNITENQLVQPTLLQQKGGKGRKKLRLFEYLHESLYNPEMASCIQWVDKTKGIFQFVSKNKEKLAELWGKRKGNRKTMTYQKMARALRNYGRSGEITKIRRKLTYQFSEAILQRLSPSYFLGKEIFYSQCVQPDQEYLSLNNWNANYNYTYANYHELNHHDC
As to conditions: protein: recombinant; tags: N-terminal GST; dsDNA, one strand shown. The procedure, abridged: as §1

A further test deals with ELF4 (Homo sapiens, UniProt Q99607 1-663). As to conditions: protein: recombinant; tags: N-terminal GST; dsDNA, one strand shown. The procedure, abridged: as §1
Another test deals with T9, ELK4 (Homo sapiens, UniProt P28324-2 1-405).
T9 sequence: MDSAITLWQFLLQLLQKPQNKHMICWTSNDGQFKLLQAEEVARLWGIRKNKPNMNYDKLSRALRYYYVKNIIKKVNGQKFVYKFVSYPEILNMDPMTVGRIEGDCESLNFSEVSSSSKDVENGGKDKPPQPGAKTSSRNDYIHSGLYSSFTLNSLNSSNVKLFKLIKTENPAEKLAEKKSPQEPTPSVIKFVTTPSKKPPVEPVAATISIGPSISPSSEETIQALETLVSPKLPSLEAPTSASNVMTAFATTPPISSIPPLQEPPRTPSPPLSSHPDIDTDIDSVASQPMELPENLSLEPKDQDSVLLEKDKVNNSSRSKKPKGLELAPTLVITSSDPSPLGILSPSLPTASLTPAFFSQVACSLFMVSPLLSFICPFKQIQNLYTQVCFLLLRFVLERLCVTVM
As to conditions: protein: recombinant; tags: N-terminal GST; dsDNA, one strand shown. The procedure, abridged:
as §1

The target of a further test is T10, ETV2 (Homo sapiens, UniProt O00321 1-342).
T10 sequence: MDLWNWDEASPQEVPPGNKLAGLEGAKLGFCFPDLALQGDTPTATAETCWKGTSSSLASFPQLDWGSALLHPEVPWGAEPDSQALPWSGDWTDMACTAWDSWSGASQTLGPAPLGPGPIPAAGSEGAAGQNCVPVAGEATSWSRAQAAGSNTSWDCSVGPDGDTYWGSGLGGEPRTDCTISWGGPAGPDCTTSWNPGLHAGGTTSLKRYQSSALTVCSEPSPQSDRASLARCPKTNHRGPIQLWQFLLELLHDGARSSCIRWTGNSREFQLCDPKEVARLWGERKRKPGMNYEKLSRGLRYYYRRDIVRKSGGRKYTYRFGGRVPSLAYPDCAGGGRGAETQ
The following applies: protein: recombinant; tags: N-terminal GST; dsDNA, one strand shown. The procedure, abridged: as §1

The target in the next test is T11, ELF3 (Homo sapiens, UniProt P78545 1-371).
T11 sequence: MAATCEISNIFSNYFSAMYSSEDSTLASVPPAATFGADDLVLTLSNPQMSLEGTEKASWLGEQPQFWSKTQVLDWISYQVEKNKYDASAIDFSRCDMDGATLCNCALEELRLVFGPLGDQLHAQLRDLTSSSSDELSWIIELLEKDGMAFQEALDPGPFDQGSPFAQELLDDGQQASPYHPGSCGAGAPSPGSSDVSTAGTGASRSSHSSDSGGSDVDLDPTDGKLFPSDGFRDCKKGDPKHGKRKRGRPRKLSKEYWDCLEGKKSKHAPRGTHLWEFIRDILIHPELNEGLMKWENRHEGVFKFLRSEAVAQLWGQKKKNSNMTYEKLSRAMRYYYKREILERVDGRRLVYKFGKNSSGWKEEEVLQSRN
As to conditions: protein: recombinant; tags: N-terminal GST; dsDNA, one strand shown. The procedure, abridged: as §1

For another test, the target named is ETV1 (Homo sapiens, UniProt P50549 1-477). The following applies: protein: recombinant; tags: N-terminal GST; dsDNA, one strand shown. The procedure, abridged:
as §1

Chain of ETV5 (P41161 whole entry): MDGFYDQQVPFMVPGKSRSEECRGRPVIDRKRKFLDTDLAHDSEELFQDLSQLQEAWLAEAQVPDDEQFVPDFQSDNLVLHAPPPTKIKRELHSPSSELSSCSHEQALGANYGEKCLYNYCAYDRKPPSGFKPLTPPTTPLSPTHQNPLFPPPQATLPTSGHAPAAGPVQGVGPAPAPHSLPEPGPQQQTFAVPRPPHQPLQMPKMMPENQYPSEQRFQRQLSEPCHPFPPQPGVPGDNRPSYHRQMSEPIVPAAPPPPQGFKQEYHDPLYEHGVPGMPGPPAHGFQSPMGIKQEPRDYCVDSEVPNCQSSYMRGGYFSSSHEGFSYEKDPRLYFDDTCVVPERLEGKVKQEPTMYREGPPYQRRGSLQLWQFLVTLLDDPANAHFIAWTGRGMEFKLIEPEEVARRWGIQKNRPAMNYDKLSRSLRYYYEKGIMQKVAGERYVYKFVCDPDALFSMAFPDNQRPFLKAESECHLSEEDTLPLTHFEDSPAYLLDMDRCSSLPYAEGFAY
Chain of ETV1 (P50549 whole entry): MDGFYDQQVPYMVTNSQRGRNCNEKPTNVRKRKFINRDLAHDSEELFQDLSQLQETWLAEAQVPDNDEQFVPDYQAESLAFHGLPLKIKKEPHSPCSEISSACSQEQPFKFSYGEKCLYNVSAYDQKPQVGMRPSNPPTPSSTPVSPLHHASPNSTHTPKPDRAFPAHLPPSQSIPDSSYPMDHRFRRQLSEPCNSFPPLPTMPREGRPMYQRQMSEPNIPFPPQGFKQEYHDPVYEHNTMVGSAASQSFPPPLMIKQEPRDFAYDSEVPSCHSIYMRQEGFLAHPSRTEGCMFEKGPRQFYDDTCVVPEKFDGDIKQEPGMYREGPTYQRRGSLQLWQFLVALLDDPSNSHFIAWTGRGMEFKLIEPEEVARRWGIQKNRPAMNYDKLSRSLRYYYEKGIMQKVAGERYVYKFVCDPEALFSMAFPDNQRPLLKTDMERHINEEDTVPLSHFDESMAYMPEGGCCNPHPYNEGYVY
Chain of ELF1 (P32519 whole entry): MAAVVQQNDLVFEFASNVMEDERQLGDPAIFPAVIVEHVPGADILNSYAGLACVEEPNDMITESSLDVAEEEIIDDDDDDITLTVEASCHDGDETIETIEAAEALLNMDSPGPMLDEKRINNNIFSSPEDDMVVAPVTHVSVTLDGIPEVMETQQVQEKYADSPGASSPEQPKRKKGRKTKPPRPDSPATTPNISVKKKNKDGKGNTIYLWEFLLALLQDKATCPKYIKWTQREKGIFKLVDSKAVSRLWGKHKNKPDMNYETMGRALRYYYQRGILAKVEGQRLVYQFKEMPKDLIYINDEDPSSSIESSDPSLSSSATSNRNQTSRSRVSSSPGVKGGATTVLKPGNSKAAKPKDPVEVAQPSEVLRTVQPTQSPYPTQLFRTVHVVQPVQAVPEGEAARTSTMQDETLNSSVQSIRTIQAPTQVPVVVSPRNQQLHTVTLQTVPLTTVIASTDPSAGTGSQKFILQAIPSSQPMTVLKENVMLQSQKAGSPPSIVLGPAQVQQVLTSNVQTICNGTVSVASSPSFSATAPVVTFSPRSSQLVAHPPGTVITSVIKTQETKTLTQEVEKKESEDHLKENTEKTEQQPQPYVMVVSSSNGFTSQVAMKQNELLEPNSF
Chain of HSF1 (Q00613 whole entry): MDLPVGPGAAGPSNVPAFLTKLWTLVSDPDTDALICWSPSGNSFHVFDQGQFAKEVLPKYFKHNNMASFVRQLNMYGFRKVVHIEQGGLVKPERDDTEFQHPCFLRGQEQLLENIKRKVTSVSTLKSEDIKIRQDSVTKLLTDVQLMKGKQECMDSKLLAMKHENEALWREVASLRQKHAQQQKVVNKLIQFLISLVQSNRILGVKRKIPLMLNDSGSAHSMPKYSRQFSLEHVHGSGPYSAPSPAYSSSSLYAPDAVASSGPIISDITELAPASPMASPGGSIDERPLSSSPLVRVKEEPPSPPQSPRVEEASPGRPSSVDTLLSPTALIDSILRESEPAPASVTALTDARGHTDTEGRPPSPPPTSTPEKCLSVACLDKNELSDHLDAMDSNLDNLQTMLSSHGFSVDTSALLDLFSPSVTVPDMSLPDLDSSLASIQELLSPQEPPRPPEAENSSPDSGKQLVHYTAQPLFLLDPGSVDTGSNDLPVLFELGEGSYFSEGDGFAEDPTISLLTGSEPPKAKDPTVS
Chain of SPIB (Q01892 whole entry): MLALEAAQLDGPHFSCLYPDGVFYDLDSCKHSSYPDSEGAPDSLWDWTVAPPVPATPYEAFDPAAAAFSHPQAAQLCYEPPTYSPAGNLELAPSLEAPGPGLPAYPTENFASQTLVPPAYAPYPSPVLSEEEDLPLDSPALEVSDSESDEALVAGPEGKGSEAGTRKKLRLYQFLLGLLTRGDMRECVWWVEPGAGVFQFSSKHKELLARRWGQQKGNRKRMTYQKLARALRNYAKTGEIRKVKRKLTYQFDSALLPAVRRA
Chain of ELF4 (Q99607 whole entry): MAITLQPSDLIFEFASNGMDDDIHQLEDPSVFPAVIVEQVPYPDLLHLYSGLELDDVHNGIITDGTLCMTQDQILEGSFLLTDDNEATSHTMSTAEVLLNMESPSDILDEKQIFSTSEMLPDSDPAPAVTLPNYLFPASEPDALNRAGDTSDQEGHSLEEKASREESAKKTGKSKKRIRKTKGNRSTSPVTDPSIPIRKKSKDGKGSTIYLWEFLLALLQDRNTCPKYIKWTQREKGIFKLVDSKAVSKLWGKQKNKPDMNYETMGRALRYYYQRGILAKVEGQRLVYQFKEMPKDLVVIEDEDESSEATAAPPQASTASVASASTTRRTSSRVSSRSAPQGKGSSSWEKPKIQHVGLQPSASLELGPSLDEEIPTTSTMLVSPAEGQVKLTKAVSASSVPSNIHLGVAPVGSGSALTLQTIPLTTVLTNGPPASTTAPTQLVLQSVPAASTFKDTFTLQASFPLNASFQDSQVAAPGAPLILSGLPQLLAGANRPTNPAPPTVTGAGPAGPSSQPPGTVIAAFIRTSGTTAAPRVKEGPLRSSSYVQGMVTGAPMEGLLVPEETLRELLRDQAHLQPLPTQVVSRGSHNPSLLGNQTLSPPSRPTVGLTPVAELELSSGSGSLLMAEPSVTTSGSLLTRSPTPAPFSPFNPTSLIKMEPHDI

As for CACGCG, the binding signal was 1.32 fold enrichment (6-mer frequency, TF over GST control) with FLI1; 1.15 fold enrichment (6-mer frequency, TF over GST control) in the test with ELK1; 1.23 fold enrichment (6-mer frequency, TF over GST control) with GABPA; 1.18 fold enrichment (6-mer frequency, TF over GST control) with ERG; 1.23 fold enrichment (6-mer frequency, TF over GST control) with ELF1; 1.2 fold enrichment (6-mer frequency, TF over GST control) with EHF. Also, the binding signal with SPI1 is 1.08 fold enrichment (6-mer frequency, TF over GST control); with SPIB, 1.2 fold enrichment (6-mer frequency, TF over GST control); with ELK3, 1.14 fold enrichment (6-mer frequency, TF over GST control); with FEV it was 1.16 fold enrichment (6-mer frequency, TF over GST control); with ETV5 it was 1.04 fold enrichment (6-mer frequency, TF over GST control); in the test with HSF1 it was 1.1 fold enrichment (6-mer frequency, TF over GST control). Further, the binding signal was 1.29 fold enrichment (6-mer frequency, TF over GST control) in the test with SPIC; 1.2 fold enrichment (6-mer frequency, TF over GST control) with ELF4; 1.24 fold enrichment (6-mer frequency, TF over GST control) with ELK4; 1.18 fold enrichment (6-mer frequency, TF over GST control) with ETV2; 1.08 fold enrichment (6-mer frequency, TF over GST control) with ELF3; 1.09 fold enrichment (6-mer frequency, TF over GST control) in the test with ETV1.

The values above are taken from PMC7862700, “An all-to-all approach to the identification of sequence-specific readers for epigenetic DNA modifications on cytosine”.
